Assay results reported in PubChem BioAssay (NCATS).
Records with an inconclusive call do not appear. Active and inactive are the calls of the source. Calls follow the shape of the dose curve; as a rule, active = well fitted cell-killing curve with a large enough effect; inconclusive = small, poorly fitted or top-dose-only effect; inactive = flat fitted curve, though single readings scatter.

Assays:
[1] = Cell Viability - LYMP2-017 (AID 972); conditions: LYMP2-017 lymphoblastoid cell viability; also: nearly all actives have a fitted effect of over 55% in size
In short: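 Cytotoxicity is scored as a concentration-dependent drop in cellular ATP in a human lymphoblastoid line after 24 hr treatment at 37 C. Values are AC50s from Hill-equation modelling.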

[2] = Cell Viability - LYMP2-019 (AID 973); conditions: LYMP2-019 lymphoblastoid cell line viability; also: nearly all actives have a fitted effect of over 55% in size
In short: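 Cytotoxicity is scored as a concentration-dependent drop in cellular ATP after cells (2500/well) receive compound for 24 hr at 37 C. Tetraoctylammonium bromide serves as positive control.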

[3] = Cell Viability - LYMP2-021 (AID 974); conditions: LYMP2-021 lymphoblastoid cells viability;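 also: compound exposure lasts 24 hours at 37 °C; nearly all actives have a fitted effect of over 55% in size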
In short: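 Loss of cellular ATP, measured with a luciferase-based CellTiter-Glo readout, serves as the toxicity signal in human lymphoblastoid cells treated for 24 hours at 37 C. Potency is reported as AC50 from a standard Hill model.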

[4] = Cell Viability - LYMP2-023 (AID 975); conditions: LYMP2-023 lymphoblastoid cell viability; also: nearly all actives have a fitted effect of over 55% in size
In short: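 Steps: seed 2500 human lymphoblastoid cells per well, incubate 5 hr at 37 C, add compound for 24 hr at 37 C, add CellTiter-Glo, hold 30 min at room temperature, read luminescence. AC50 derived by Hill modelling.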

[5] = Cell Viability - LYMP2-025 (AID 976); conditions: LYMP2-025 lymphoblastoid cell viability
In short: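 Acute cytotoxicity is scored as a concentration-dependent fall in intracellular ATP, measured by luciferase luminescence, in human lymphoblastoid LYMP2-025 cells exposed to compound for 24 hours at 37 C. AC50 values come from standard Hill fits.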

[6] = Cell Viability - LYMP2-002 (AID 977); conditions: LYMP2-002 lymphoblastoid cell viability, qHTS;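 also: compound exposure lasted 24 h at 37 °C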
In short: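 Human lymphoblastoid cells, 2500/well, complete medium; 5 h 37 C settle; compound 24 h 37 C; CellTiter-Glo, 30 min RT; luminescence. Decrease in ATP = cytotoxicity; AC50 via Hill equation.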

[7] = Cell Viability - LYMP2-006 (AID 978); conditions: LYMP2-006 lymphoblastoid cell viability, qHTS; also: nearly all actives have a fitted effect of over 60% in size
In short: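 Human lymphoblastoid cells, 2500 per well, were preincubated 5 hr at 37 C, then exposed to compounds for 24 hr at 37 C in complete medium. Viability was read as intracellular ATP by CellTiter-Glo luminescence; AC50 from Hill-equation fits of qHTS concentration-response data.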

[8] = Cell Viability - LYMP2-007 (AID 979); conditions: LYMP2-007 lymphoblastoid cell viability;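 also: cells exposed to compound for 24 h before reading; nearly all actives have a fitted effect of over 60% in size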
In short: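 Cells are seeded at 2500 per well and rested 5 hr. Compounds are then added over a concentration series for 24 hr at 37 C. CellTiter-Glo is added for 30 min at room temperature before luminescence reading.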

[9] = Cell Viability - LYMP2-008 (AID 980); conditions: LYMP2-008 lymphoblastoid cell viability, qHTS; also: nearly all actives have a fitted effect of over 60% in size
In short: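 Cells seeded at 2500/well and rested 5 hr at 37 C; compounds added over a concentration range and incubated 24 hr at 37 C; CellTiter-Glo added, 30 min at room temperature; luminescence read and AC50 fitted with Hill model.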

[10] = Cell Viability - LYMP2-010 (AID 981); conditions: LYMP2-010 lymphoblastoid cell viability, qHTS; also: nearly all actives have a fitted effect of over 55% in size
In short: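 Steps: seed 2500 LYMP2-010 cells per well; incubate 5 hr at 37 C; add compound; incubate 24 hr at 37 C; add CellTiter-Glo, wait 30 min at room temperature; read luminescence. Concentration-response fitted to Hill equation for AC50.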

[11] = Cell Viability - LYMP2-012 (AID 982); conditions: LYMP2-012 lymphoblastoid cell viability qHTS
[12] = Cell Viability - LYMP2-014 (AID 983); conditions: LYMP2-014 lymphoblastoid cells, viability qHTS; also: nearly all actives have a fitted effect of over 50% in size
In short: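 Cells are plated at 2500/well and left 5 hr at 37 C. Compounds are added across a concentration range and incubated 24 hr at 37 C in complete medium. CellTiter-Glo is added, and luminescence is read after 30 min at room temperature.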

[13] = Cell Viability - LYMP2-016 (AID 984); conditions: LYMP2-016 lymphoblastoid cell viability, qHTS; also: nearly all actives have a fitted effect of over 55% in size
In short: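 Human lymphoblastoid cells (LYMP2-016), 2500/well in complete medium, preincubated 5 hr at 37 C, then compound-treated 24 hr at 37 C. Intracellular ATP read by CellTiter-Glo luminescence after 30 min at room temperature; AC50 from Hill-equation concentration-response fits.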

[14] = Cell Viability - LYMP2-018 (AID 985); conditions: LYMP2-018 lymphoblastoid cells, viability (qHTS);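 also: compound exposure lasted 24 hr at 37 °C; nearly all actives have a fitted effect of over 50% in size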
In short: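 Seed 2500 lymphoblastoid cells per well, incubate 5 hr at 37 C, add compound and incubate 24 hr at 37 C, add CellTiter-Glo, wait 30 min at room temperature, then read luminescence.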

[15] = Cell Viability - LYMP2-020 (AID 986); also: nearly all actives have a fitted effect of over 55% in size
In short: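 Seed 2500 cells per well and incubate 5 hr at 37 C. Add compounds at a concentration series and incubate 24 hr at 37 C. Add CellTiter-Glo, wait 30 min at RT, read luminescence, and fit a Hill curve for AC50.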

[16] = Cell Viability - LYMP2-022 (AID 987); conditions: LYMP2-022 lymphoblastoid cell viability; also: nearly all actives have a fitted effect of over 55% in size
In short: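 Cells were seeded at 2500 per well, rested 5 hr at 37 C, and treated with titrated compounds for 24 hr at 37 C. Cellular ATP was then quantified by luciferase luminescence, and AC50 values were derived from Hill-modelled concentration-response curves.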

[17] = Cell Viability - LYMP2-024 (AID 988); conditions: LYMP2-024 lymphoblastoid cell viability; also: nearly all actives have a fitted effect of over 60% in size
In short: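 qHTS cytotoxicity, human lymphoblastoid line, complete medium; 24 h cpd treatment, 37 C; CellTiter-Glo ATP luminescence readout; tetraoctylammonium bromide positive control; AC50 via Hill fit.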

[18] = Cell Viability - LYMP2-026 (AID 989); conditions: LYMP2-026 lymphoblastoid cell viability, qHTS; also: nearly all actives have a fitted effect of over 50% in size
In short: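 Cells are seeded at 2500 per well and held 5 hr at 37 C. Compounds are added in concentration series for 24 hr, then CellTiter-Glo reagent is applied and luminescence read.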

[19] = Cell Viability - LYMP1-002 - Assay at 24 hr (AID 993); conditions: LYMP1-002 lymphoblastoid cells viability
In short: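 Acute toxicity is measured as concentration-dependent loss of cellular ATP in a human lymphoblastoid line (Coriell LYMP1-002) after 24 h treatment in complete medium. ATP is quantified by luciferase luminescence and AC50 derived by Hill modelling.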

[20] = Cell Viability - LYMP1-002 - Assay at 40 hr (AID 994); conditions: LYMP1-002 lymphoblastoid cell viability; also: nearly all actives have a fitted effect of over 60% in size
In short: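 Cells are plated at 2500 per well and rested 5 hr at 37 C. Compounds are added and incubated 40 hr at 37 C. CellTiter-Glo reagent is added for 30 min at room temperature before luminescence is read.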

Measured: Potency
Potency is read from the fitted curve at half-maximal effect.

O=C1c2c(O)ccc([N+](=O)[O-])c2C(=O)c2c([N+](=O)[O-])ccc(O)c21
active: [1] 31.6 µM | [2] 39.8 µM | [3] 39.8 µM | [4] 39.8 µM | [5] 39.8 µM | [6] 39.8 µM | [7] 31.6 µM | [8] 39.8 µM | [9] 31.6 µM | [10] 31.6 µM | [11] 39.8 µM | [12] 39.8 µM | [13] 31.6 µM | [14] 39.8 µM | [15] 39.8 µM | [16] 39.8 µM | [17] 39.8 µM | [18] 39.8 µM | [19] 39.8 µM | [20] 39.8 µM
